Experimental data: PubChem BioAssay (NCATS)
Records with an inconclusive call do not appear. Values without a mark were called inactive. Calls follow the shape of the dose curve; as a rule, active = well fitted activation curve with a large enough effect; inconclusive = small, poorly fitted or top-dose-only effect, or another doubt; inactive = no such curve, though single readings can be large or run the other way.

Target: Rap guanine nucleotide exchange factor 3 (Homo sapiens) (UniProt O95398)
Assay: Counterscreen qHTS for agonist of cAMP-regulated guanine nucleotide exchange factor 3 (EPAC1) (AID 1645889); also: % of control where 0% means no effect; nearly all actives have a fitted effect of over 40% in size
Details: EPAC1 Rap1B-BODIPY-GDP exchange, fluorescence; series mostly up to 154 µM; activation: at the top concentration
How it was run: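 Measured: fluorescence of BODIPY-GDP bound to Rap1B, which falls as exchange proceeds. Conditions include 50 uM competing GDP, 5 and 30 min reads, and a later cAMP challenge for antagonist detection.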

Row | SMILES | activation
1 | CCCC[C@H]1COCCS(=O)(=O)N1Cc1ccc(Br)cc1 | -14.7%
2 | CN(CC(=O)Nc1ccc(F)cc1)C(=O)COC(=O)C1CCN(c2ccc(C(F)(F)F)cn2)CC1 | 18.1%
3 | Cc1cc(-c2ccc(/C=N/n3cnnc3)o2)ccc1Cl | 3.04%
4 | CCCCC[C@@H](C)N1C[C@H](COCc2ccccc2)Oc2cc(N3CC[C@@H](O)C3)ccc2S1(=O)=O | -24.1%
5 | O=C(O)c1cc(NN=Nc2cccc([N+](=O)[O-])c2)cc([N+](=O)[O-])c1 | 8.61% [at 30.8 µM]
6 | Cc1cccc(N2C(=O)C(O)=C(C(=O)c3cccs3)C2c2cccc(Oc3ccccc3)c2)n1 (centres undefined) | -1.3%
7 | C=CCNC(=O)c1oc2ccc(S(=O)(=O)N(CC)CC)cc2c1C | 22.8%
8 | CC(C)CCOP(=O)(c1ccc(N(C)C)cc1)C(O)c1ccc(Cl)cc1Cl (centres undefined) | 1.69%
9 | C[C@H](CO)N1C[C@H](C)[C@@H](CN(C)Cc2ccc(Cl)c(Cl)c2)Oc2c(NC(=O)CCC(F)(F)F)cccc2C1=O | -21.2%
10 | CC(C)C[C@H](NC(=O)C1(c2ccccc2)CCN(C(=O)OC(C)(C)C)CC1)C(=O)N1CCC[C@H]1C(=O)O | -37%
11 | Cc1cc(C)cc(N(CC(=O)Nc2ccc(C(F)(F)F)cc2)S(=O)(=O)c2c(C)[nH]c(=O)[nH]c2=O)c1 | 3.52%
12 | COCOCCn1cc(CN2CCS(=O)(=O)N(Cc3ccc(-c4ccc(OC)cc4)cc3)C(CC(C)C)C2=O)nn1 (centres undefined) | -2.12%
13 | O=C(CSc1nccn1Cc1ccc(Cl)cc1)Nc1ccc2c(c1)OCO2 | 16.6%
14 | O=C(O)CCCC(=O)N1CCN(c2nc(-c3ccccc3Cl)c3cc(Br)ccc3n2)CC1 | 18.6%
